Measurements as given in PubChem BioAssay AID463173 (ICCB-Longwood Screening Facility, Harvard Medical School, 2010).
Hit rate of the full screen: of about 52,000 compounds, about 1,700 (3.3%) were called active. This is one part of a sample in which actives are shown more often than they occur. Rule as the data show it: active = survival mostly below about 52% (no sharp cut-off); inactive = mostly above about 56%.

What follows are compounds tested on Wild type (assay: S. aureus survival, RN4220 and DeltatarO strains – OD600, teichoic acid synthesis inhibitors, primary screen (AID 463173)). Settings: S. aureus RN4220 wild type/DeltatarO growth, OD600, 18 h, hits give low values, screened at 18.75 µg/mL (by protocol).

SMILES | survival
CC1=C(C(=O)Nc2ccccc2)C(c2ccc[nH]2)n2ncnc2N1 (configuration not stated) | -3% (active)
COc1ccccc1CNC(=O)C1CCCN(S(=O)(=O)c2ccc3c(c2)oc(=O)n3C)C1 (configuration not stated) | 92% (inactive)
COc1cccc(-c2nc3c(c(SCc4ccccc4)n2)Cc2c(CO)cnc(C)c2O3)c1 | 101% (inactive)
CCOc1ccccc1NS(=O)(=O)c1cnc(N)nc1 | -3% (active)
CCOc1ccc(CNC(=O)CCn2c(=O)c3cccn3c3cccnc32)cc1 | 93% (inactive)
CC1=C(C(=O)Nc2cccc(C(F)(F)F)c2)C2(CCN(C(C)C)CC2)OC1=O | 91% (inactive)
Cn1cnc(S(=O)(=O)N2CCC(C(=O)NCc3ccccc3Cl)CC2)c1 | 128% (inactive)
CCOc1ccccc1NC(=O)CN1c2ccccc2S(=O)(=O)c2ccccc21 | 10% (active)
O=C(NCc1ccc(F)cc1)C(=O)NCC(c1ccco1)S(=O)(=O)c1cccs1 (configuration not stated) | 0% (active)
Cc1c(Cl)cccc1-n1nc(C)c2c(C)cc(=O)n(CC(=O)N3CCCc4ccccc43)c21 | 71% (inactive)
CCCCN(CC)C(=O)CSc1c2c(nc3ccc(Cl)cc13)CCCC2 | -2% (active)
Cc1ccc(C)c(NC(=O)C(Cc2ccccc2)n2cccc2)c1 (configuration not stated) | 134% (inactive)
CCOc1ccccc1N1CC(c2nc3ccccc3n2CCCCOc2cc(C)ccc2C)CC1=O (configuration not stated) | 43% (inactive)
Cc1cc(C)cc(NC(=O)NCC2CCN(Cc3cc(C)ccc3C)CC2)c1 | 83% (inactive)
CC1(C)O[C@H]2[C@@H](O1)[C@@H](C(=O)Nc1ccc(F)c(F)c1)O[C@@H]1OC(C)(C)O[C@@H]12 | 106% (inactive)
Fc1ccc(Cn2c(-c3cccc(Br)c3)nc3ccccc32)cc1 | 120% (inactive)
CCCCC1CCC(C(=O)N2CC(=O)Nc3ccc(Cl)cc3C2c2ccc(F)cc2)CC1 (configuration not stated) | 71% (inactive)
COc1cc(C2Nc3c(C)cc(C)cc3-c3cc(C)nn32)cc(OC)c1O (configuration not stated) | 97% (inactive)
Cc1ccccc1Nc1c(-c2ccc(Cl)s2)nc2c(C)cccn12 | 69% (inactive)
CCCn1c2ccccc2c2cnn(CC(=O)NCCc3ccc(C)cc3)c(=O)c21 | 121% (inactive)
CC1CCc2onc(C(=O)N3CCN(c4cccc(Cl)c4)CC3)c2C1 (configuration not stated) | 88% (inactive)
O=C(Nc1nnc(S(=O)(=O)N2CCCc3ccccc32)s1)c1ccccc1 | 31% (inactive)
Cn1c(=O)oc2cc(S(=O)(=O)CCC(=O)NCc3ccc(Cl)cc3)ccc21 | 74% (inactive)

SMILES | survival
COc1ccccc1N1CCN(S(=O)(=O)c2c(C)nc3sc(C)c(C)n3c2=O)CC1 | 85% (inactive)
COc1ccc(NC(=O)c2cc3c(=O)n(Cc4ccco4)ccc3nc2C)c(OC)c1 | 88% (inactive)
CCOC(=O)c1cccc(NC(=O)c2ccc3snnc3c2)c1 | 84% (inactive)
Cc1ccc(Nc2nc3ccccc3nc2-n2nc(C)cc2C)c(Cl)c1 | 88% (inactive)
CCc1ccc(S(=O)(=O)NCCc2csc3nc(-c4ccccc4)nn23)s1 | 129% (inactive)
Cc1cccc(CCNC(=O)c2nn(C)c3c2CSc2ccccc2-3)c1 | 87% (inactive)
COc1cc(OC)c(NS(=O)(=O)c2c(C(=O)N3CCCCCC3)c(C)n(C)c2C)cc1Cl | 54% (inactive)
COc1ccc2cc(C(=O)NCc3ccc4c(c3)CCN4C(=O)c3ccccc3)[nH]c2c1 | -3% (active)
COc1ccc2c(c1)c(=O)c(C(=O)c1ccc(F)cc1)cn2CC(=O)Nc1ccc2c(c1)OCO2 | 91% (inactive)
CC(=O)Nc1ccc(N2CCN(Cc3ccccc3)CC2)cc1 | 106% (inactive)
Cc1nn(CCC(=O)NCc2ccc(Cl)cc2)c(=O)c2nn(-c3ccccc3)c(C)c12 | -3% (active)
COc1ccccc1NC(=O)CCCc1nnc2n(C)c(=O)c3sccc3n12 | 97% (inactive)
CSc1ccccc1NC(=O)C1=CC(c2ccc3c(c2)OCO3)=NS(=O)(=O)N1C | 87% (inactive)
COc1ccc(OC)c2sc(N3CCN(C(=O)C(C)(C)C)CC3)nc12 | 69% (inactive)
Cc1ccc(S(=O)(=O)NCCc2nnc3ccc(SCC(=O)Nc4c(C)cc(C)cc4C)nn23)cc1 | 86% (inactive)
CCOC(=O)c1c(NC(=O)c2ccc(OC)cc2)sc2c1CCCCC2 | 7% (active)
COc1ccc(NC(=O)Cn2c(=O)n(Cc3nc(C)no3)c(=O)c3cc4c(cc32)OCO4)cc1OC | 70% (inactive)
CCCN(C(=O)CCc1nc(-c2ccc(C)cc2)no1)c1ccc(OCC)cc1 | 0% (active)
CC(=O)c1ccc(S(=O)(=O)Nc2ccc(-c3ccc(N4CCCCCC4)nn3)cc2)cc1 | 83% (inactive)
Cc1ccc(CN2CCN(C3CCN(C(=O)OC(C)(C)C)CC3)C(=O)C2=O)cc1 | 124% (inactive)
COC(=O)c1sccc1S(=O)(=O)N(CC(=O)NCc1ccccc1)c1ccc(C)c(C)c1 | 14% (active)
CC(Sc1nc(-c2ccccc2)cc(C(F)(F)F)n1)C(=O)N1CCCC1 (configuration not stated) | 105% (inactive)
Cc1ccc(Nc2c(-c3ccc(N4CCOCC4)cc3)nc3c(C)cccn23)cc1 | 83% (inactive)

SMILES | survival
CCCN(c1ccc(C(C)C)cc1)S(=O)(=O)c1ccc2c(c1)oc(=O)n2CC(=O)OCC | 73% (inactive)
Cc1cccc(NC(=O)CCNS(=O)(=O)c2ccc3c(c2)CCCC(=O)N3)c1C | 80% (inactive)
COc1cccc(Nc2sc(C(=O)c3ccc(Cl)cc3)c(N)c2C(=O)NCc2ccc(C)cc2)c1 | 76% (inactive)
COc1ccc(-c2cc(C(F)(F)F)nc(NCCc3ccccc3)n2)cc1OC | 81% (inactive)
Cc1ccc(C(=O)CC2(O)C(=O)N(Cc3ccccc3)c3ccccc32)c(C)c1 (configuration not stated) | 20% (inactive)
C=Cc1ccc(CN2C(=O)N(c3cccc(Cl)c3)S(=O)(=O)c3ccccc32)cc1 | 57% (inactive)
C=Cc1ccc(Cn2c(C(=O)OC)cc3sc(C)cc32)cc1 | 0% (active)
O=C(CC12CC3CC(CC(C3)C1)C2)N1CCCOC1 | 114% (inactive)
CCOc1ccc(CCNC(=O)c2csc3c2CCCCC3)cc1 | 81% (inactive)
COc1ccc(S(=O)(=O)Nc2cccc(-c3ccc(N4CCCCCC4)nn3)c2)cc1F | 71% (inactive)
Oc1c(C(c2ccccc2)N2CCCC2)sc2nc(-c3ccco3)nn12 (configuration not stated) | -3% (active)
Cc1ccc(Cl)cc1-n1c(=O)c2sc3ccccc3c2n(Cc2ccccc2)c1=O | 77% (inactive)
CCN(C(=O)CCc1nc(-c2ccc(C)cc2)no1)c1cccc(Cl)c1 | -1% (active)
COc1ccc(-c2cc(C(=O)Nc3c(Cl)cccc3Cl)no2)cc1OC | 79% (inactive)
CN(Cc1ccccc1)C(C(=O)NC1CCCCC1)c1ccc(Cl)cc1 (configuration not stated) | 74% (inactive)
COCCNC(=O)c1sc2ncccc2c1-n1c(C)ccc1C | 88% (inactive)
CCOc1cc(C(=O)N2CCn3c4c(c5cc(C)ccc53)CCCC42)cc(OCC)c1OCC (configuration not stated) | 67% (inactive)
CCC(=O)N1CCc2cc(Br)cc(S(=O)(=O)N3CCC(C(=O)Nc4ccccc4F)CC3)c21 | 80% (inactive)
Fc1ccc(-c2noc3ncnc(NCc4cccc(Cl)c4)c23)cc1 | 55% (inactive)
CCOC(=O)c1ccccc1NC(=O)c1ccco1 | 121% (inactive)
CCOc1cc(-c2nc(-c3ccc(-c4ccccc4)nc3OCC)no2)cc(OCC)c1OCC | 60% (inactive)
O=C(CSc1nc2ccsc2c(=O)n1-c1ccc(Br)cc1)NCc1ccccc1 | 80% (inactive)
COc1ccc(OC)c(Nc2ncnc3c2cnn3-c2cccc(Cl)c2)c1 | 64% (inactive)

SMILES | survival
c1ccc(N(c2ccccc2)c2nc(-n3nnc4ccccc43)nc(-n3nnc4ccccc43)n2)cc1 | 103% (inactive)
Cc1ccc2c(CNCCc3ccccc3)c(C(=O)O)n(Cc3ccccc3C)c2c1 | 1% (active)
COc1ccccc1Cn1cc(C(=O)c2ccc(C)cc2)c(=O)c2cc(C)ccc21 | 121% (inactive)
O=S(=O)(c1ccccc1)c1nc(-c2ccc(F)cc2)oc1N1CCOCC1 | 73% (inactive)
CCC(C)NC(=O)Cn1c(=O)n(CC2CCC(C(=O)NC)CC2)c(=O)c2sccc21 (configuration not stated) | 70% (inactive)
Cc1cccc(N2CCN(C(=O)CCS(=O)(=O)c3ccc4c(c3)CC(=O)N4C)CC2C)c1 (configuration not stated) | -4% (active)
CCOc1cc(Cl)c(S(=O)(=O)n2ccnc2)cc1Cl | 74% (inactive)
Cc1cccc(-n2ncc3c(Nc4c(C)cc(C)cc4C)ncnc32)c1 | 83% (inactive)
CCCSCCCNC(=O)C1CCN(c2nc3ccccc3nc2C(F)(F)F)CC1 | -3% (active)
Cc1ccc(CNC(=O)c2cc(-c3ccc(C)cc3)nc3n[nH]c(-c4cccc([N+](=O)[O-])c4)c23)cc1 | 74% (inactive)
COC(=O)c1ccc(NC(=O)N2CCC(CN3CCc4ccccc4C3)CC2)cc1 | 1% (active)
COc1ccc(Nc2cc(C(=O)NCCCN(C)C3CCCCC3)c3ccccc3n2)c(OC)c1 | 92% (inactive)
CCCS(=O)(=O)Nc1cccc(-c2cn3ccsc3n2)c1 | 159% (inactive)
Cc1nc2c(C(=O)NCCc3ccccc3)c[nH]n2c(=O)c1Cc1ccccc1F | -15% (active)
CCC(=O)C1=C(c2ccc(F)cc2)N(C(=O)CC)n2c(nnc2C2CCCCC2)S1 | 78% (inactive)
CC(C)(Oc1ccc(Cl)cc1)C(=O)Nc1ccc(-c2nc3ncccc3o2)cc1 | 74% (inactive)
Nc1nn(-c2ccccc2)nc1C(=O)OCc1c(F)cccc1Cl | 61% (inactive)
CC(=O)N1CCc2c(sc3c2c(=O)n(-c2cc(Cl)ccc2C)c(=O)n3C)C1 | 119% (inactive)
C=CCn1c(SC(C)C)nc2sc3c(c2c1=O)CCCC3 | 108% (inactive)
CCOc1cccc2sc(=NC(=O)c3ccc(S(=O)(=O)N4CCOCC4)cc3)n(C)c12 | 83% (inactive)
CCOc1ccc(N(CC)S(=O)(=O)N2CCCC(C(=O)Nc3cc(Cl)ccc3C)C2)cc1 (configuration not stated) | 79% (inactive)
O=C(NCCc1ccccc1)c1ccc2c(c1)N(Cc1ccc(F)cc1Cl)C(=O)CS2 | 67% (inactive)
CN(C)c1ccc(NC(=O)CN2C(=O)c3ccccc3Sc3ccc(C(=O)N4CCCC4)cc32)cc1 | -4% (active)
